Experimental data taken from PubChem BioAssay AID434973 (Sanford-Burnham Center for Chemical Genomics, 2010).
About 4,900 (1.5%) of roughly 330,000 compounds were called active.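 The calls were made as follows: active = inhibition above about 50% at the single test dose (limit read from the data); inactive = the rest.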 The entries come from a sample that favours actives as a whole.

These compounds were tested against Sentrin-specific protease 7 (Homo sapiens) (UniProt Q9BQF6) (assay: SENP7 protease inhibitors, primary screen, biochemical, luminescence, uHTS (AID 434973;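 also: plate controls were DMSO with enzyme for no effect and no enzyme buffer wells for full effect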)). Conditions: recombinant SENP7, Z-RLRGG-aminoluciferin luminescence, 40 min; at 5 µM; active compounds read high.

inhibition, inactive:
COc1ccc(S(=O)(=O)N2CCOC2CNC(=O)C(=O)NCc2ccc(F)cc2)cc1 (stereo unspecified) 2.2%
O=C(/C=C/c1ccco1)NC(=S)Nc1ccccc1Br -4.36%
CCO[C@@H]1OC(C(=O)NC2CC2)=C[C@H](C)[C@H]1CCCO 6.12%
CCN(CC)S(=O)(=O)c1ccc(OC(C)C)c(N)c1 2.51%
O=C(NCCCc1ccccc1)C1CCC(CNc2c(N3CCCCC3)c(=O)c2=O)CC1 (stereo unspecified) 3.15%
COc1cccc(COC(=O)C2CCN(S(=O)(=O)c3ccc(Cl)cc3)CC2)c1OC 11.2%
Cc1nn(C(C)(C)C)c(OC(=O)CC(C)C)c1S(=O)(=O)c1ccccc1 4.96%
OC(COCC1COc2ccccc2O1)CN1CCN(c2ccc(F)cc2)CC1 (stereo unspecified) -0.332%
COc1ccc(CNC(=O)C2CCC(CNc3c(N4CCOCC4)c(=O)c3=O)CC2)cc1 (stereo unspecified) -10.4%
CN(C(=O)CSc1nncc2ccccc12)C1CCCCC1 -7.84%
CCCCCc1ccc(-c2ccc(OCC)cc2)nc1 11.8%
CCNc1nc(N)nc(-c2cc(Cl)ccc2OC)n1 3.35%
CCNC(=S)N1CCN(CCN=CC2=C(O)CC(C)(C)CC2=O)CC1 -0.44%
CCC(C)CCN1CCN=C1N(C)C (stereo unspecified) 9.82%
CCNC(=O)CC1C(=O)N(c2ccc(F)cc2)C(=O)N1CCc1sccc1C (stereo unspecified) 7.13%
COc1ccc(/C(C)=N\NC(=O)c2ccc(-c3ccccc3)cc2)c(F)c1 3.63%
CCCCSCCCNC(=O)C1CCC(CNS(=O)(=O)c2ccc(NC(C)=O)cc2)CC1 (stereo unspecified) -1.73%
O=C(COC(=O)/C=C/c1cccs1)NC1CCCCC1 6.28%
Cn1c2c(c(=O)n(C)c1=O)C1c3ccccc3OCC1C(C)(C)O2 (stereo unspecified) -0.167%
CCOC(=O)c1cnc(COc2ccccc2Cl)[nH]c1=O -8.27%
COc1ccccc1-n1c(-c2cc(-c3ccco3)[nH]n2)n[nH]c1=S 2.77%
Nc1nc(C23CC4CC(CC(C4)C2)C3)cs1 3.32%
CCOC(=O)CCP(=O)(O)C(O)(c1ccccc1)c1ccccc1 -5.54%
COc1ccc2nc(NC(=O)[C@@H]3CCCN3C(=O)c3cccs3)sc2c1 -10%
O=C(O)CCCN1C(=O)c2ccccc2Sc2ncccc21 -1.32%
Cc1ccc(NC(=O)CN(C)CC(=O)Nc2cccc(F)c2)cc1[N+](=O)[O-] -3.97%
CCOc1ccc(N2C(=O)/C(=C/c3ccc(C)o3)N(C)C2=S)cc1 6.54%
C=CCSc1nnc(NC(=O)c2ccc(NC(C)=O)cc2)s1 4.95%
O=C(COC(=O)c1ccccn1)NNC(=O)c1ccc(Br)cc1 8.04%
COc1ccc(CCNC(=O)C(=O)NCC2OCCN2S(=O)(=O)c2ccc(OC)c(C)c2)cc1 (stereo unspecified) 2.59%
COc1cccc(C(=O)Nc2nnc(S(=O)(=O)N3CCOCC3)s2)c1 -5.71%
COc1ccc(C(=O)N2CCN(c3ncccn3)CC2)cc1S(=O)(=O)N1CCOCC1 0.314%
CNC(=O)c1sc(NCc2ccccc2OC)nc1C 6.9%
O=C(CSc1nnc(COc2ccc(Cl)cc2)n1Cc1ccco1)N1CCNC1=O -0.0156%
O=C(Nc1ccc(S(=O)(=O)N2CCCCC2)cc1)C1CCN(C(=O)c2ccc(F)cc2)CC1 -13.9%
COC(=O)C(=Nc1ccccc1)/C(C(=O)C(=O)N(C)c1ccccc1)=C(\O)c1ccc(Cl)cc1 -1.49%
CN(C)c1ccc(-c2nnc(-c3cccnc3)o2)cc1 8.14%
CSc1nsc(NC(=O)Nc2ccccc2)n1 34.9%
COc1ccc(CNC(=O)Cc2ccc(-c3ccccc3)cc2)cc1OC -4.04%
O=C(NCCc1cccc(F)c1)C1CCCN(c2nc3ccccc3s2)C1 (stereo unspecified) 7.46%
O=C(CN1C(=O)NC2(CCCC2)C1=O)OCCOc1ccc(F)cc1 2.48%
CCCCN(CC)C(=O)c1ccccc1Oc1ccccc1 6.13%
COC(=O)c1ccc(NC(=O)Nc2ccc(C)cc2)cc1 -0.387%
O=C(CCN1CCCCC1)N=Nc1c(O)[nH]c2ccccc12 -5.94%
Cc1cc(C)n2nc(C(=O)Oc3ccc4c(c3)OCO4)nc2n1 4.97%
CS(=O)(=O)Nc1cccc(C2=NN(C(=O)c3cccc(F)c3)C(c3cccs3)C2)c1 (stereo unspecified) 6.94%
CCNC(=S)N1CCC(c2nc3cc(C)c(C)cc3[nH]2)CC1 1.02%
Cc1ccc2cc(/C=N/Nc3ccc(C(=O)O)cc3)c(Cl)nc2c1 -6.79%
O=C(CCS(=O)(=O)c1ccccc1Cl)Nc1ccc(S(=O)(=O)Nc2ncccn2)cc1 5.16%
O=C1/C(=C/c2coc3ccc(O)cc3c2=O)SC(=S)N1c1ccccc1 -27.4%
O=C1NC(Nc2nc3ccccc3s2)(C(F)(F)F)C(=O)N1C1CCCCC1 (stereo unspecified) 6.04%
CC(C)(C)NS(=O)(=O)c1ccc(NC(=O)C2CCCO2)cc1 (stereo unspecified) 3.51%
Cc1cc(C)nc(NC(=O)c2cccc([N+](=O)[O-])c2)c1 2.66%
COC(CNC(=O)c1ccc2c(c1)ncn2-c1cc(C)cc(C)c1)OC -3.05%
CCCC(=O)Nc1nnc(CC(=O)OCC)s1 -2.16%
Cc1ccc(Nc2nnc(SC(C)C(=O)NC3CC3)s2)cc1 (stereo unspecified) 7.35%
CCCCC(=O)Nc1c2c(nn1-c1ccc([N+](=O)[O-])cc1)CS(=O)(=O)C2 -1.87%
COc1ccc(NC(=O)c2sccc2SCC#N)cc1 7.98%
COc1ccc(SC[C@H](Cc2ccccc2)N2CCN(CCc3ccccc3)CCC2=O)cc1 -3.68%
Cc1ccc(OCC(=O)Nc2ccccc2Sc2ccc(Cl)cc2)c([N+](=O)[O-])n1 3.81%
COc1ccccc1OCc1ccc(C(=O)NC(C)c2ccccc2)o1 (stereo unspecified) -1.75%
CCOc1cc(NC(=O)CCl)c(OCC)cc1NC(C)=O 5.15%
CCc1ccc(NC(=O)COC(=O)c2cccs2)cc1 17.2%
CCCc1ccc(OCCNC(=O)c2ccccc2Br)cc1 -1.05%
CCOc1cc(/C=C/C(=O)OCC(=O)NCCN2C(=O)CSC2=O)ccc1OCC(C)C 4.69%
O=C(NCc1ccccn1)Nc1ccc(Cl)cc1 0.805%
CC1CN(/C=C/C(=O)C(F)(F)F)CC(C)O1 (stereo unspecified) 1.13%
Cc1nnc(NC(=O)/C=C/c2ccco2)s1 -7.44%
O=C(CCNS(=O)(=O)c1cccs1)N1CCN(c2ccc(F)cc2)CC1 -1.51%
O=C(CCn1ccc([N+](=O)[O-])n1)Nc1nccs1 0.106%
COc1cc(OC)cc(-c2nc(=S)n3ccsc3n2)c1 0.18%
CCOc1ccc(NC(=O)N2CC=C(n3c(=O)[nH]c4ccccc43)CC2)cc1 4%
c1ccc(-n2nc3ccccc3n2)cc1 1.86%
Cc1nc2ccccc2c(-c2ccccc2)c1C(=O)c1ccccc1 -0.427%
CCCn1c(N)c(C(=O)CSc2nnc(-c3cccnc3)n2-c2ccc(C)cc2C)c(=O)[nH]c1=O 2.06%

inhibition, active:
Clc1ccc(C2=CSC3=Nc4cccc5cccc(c45)N23)cc1 51.9%
Cc1ccsc1C(=O)N/N=C/c1ccc([N+](=O)[O-])cc1 80.9%
CC(=O)Nc1ccc(/C=N/NC(=O)c2cccs2)cc1 67.7%
Cc1noc(C)c1/C=N/Nc1ccc2ccccc2n1 52.5%
CCC(=O)Nc1ccc(C(=O)Nc2cccc(OC)c2)cc1 56.2%
Cc1c(Cl)cccc1NC(=O)Nc1ccc(C(=O)N2CCCC2)cc1 57%
CCn1nccc1C(=O)Nc1ccc(Cl)c(Cl)c1 63.8%
O=C(Nc1ccccc1)c1cc2ccccc2[nH]1 76%
O=C(Nc1cccnc1Cl)c1cc(-c2ccccc2O)on1 52%
COc1cc(/C=C(\C#N)c2nc3ccccc3[nH]2)ccc1O 93.7%
Cc1cccc(Nc2nc(-c3ccccc3)cs2)n1 92.9%
Cc1ccc(OCc2nc3ccccc3n2C)cc1 59.7%
Cc1ccc(-c2cn3cc(C)ccc3n2)cc1 86.5%
Cn1c(-c2ccco2)nc2cc3ccccc3cc21 98.5%
O=C(O)c1ccc(N/N=C/c2ccc3ncccc3c2)cc1 99.3%
CCCCCc1ccc(-c2ccc(C(=O)O)cc2)nc1 92.8%
O=C(Nc1ccc(C(=O)O)c(O)c1)c1ccccc1 85.1%
C=CCOc1ccc(/C=C2\SC(=S)N(CCC(=O)O)C2=O)cc1 98.9%
O=C(Nc1ccccc1Cl)c1ccc2nsnc2c1 50.7%
Clc1ccc(-c2cc(-c3ccccn3)on2)c(Cl)c1 99.4%
O=C(O)c1cccc(N=NN2CCCCCC2)c1 77.8%
